Source: PubChem BioAssay AID431 (Sanford-Burnham Center for Chemical Genomics, 2006)
Out of some 63,000 compounds screened, about 1,100 (1.7%) were called active. The sample holds actives, similar compounds and a random draw of the others, so the mix is not that of the screen.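 The calls were made as follows: active = compounds whose percent cytotoxicity in the single-dose primary screen, scaled between solvent and toxic-drug controls, exceeds 50; inactive = the rest.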 Measured potencies and affinities stand elsewhere.

Test: cytotoxicity in KRAS-transformed pancreatic duct cells, primary screen, cell-based, fluorescence, HTS (AID 431);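 also: 0% = DMSO solvent wells and 100% = doxorubicin-treated wells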
Settings: HPDE-C7K KRASV12 cells, Alamar Blue viability, 48 h; at 10 µM; active compounds read high

Compound	cytotoxicity
COC(=O)CCC(=O)Nc1sc2c(c1C#N)CCCC2	-6.7% (inactive)
CCOC(=O)C(NC(=O)c1ccccc1)=C1C=C(C)OC(C)=C1	-13.9% (inactive)
Cc1ccc2c(c1)NC(=O)C(CC(=O)NCCN(CC(C)C)CC(C)C)O2 (centres undefined)	15.6% (inactive)
Cn1c(NCc2ccccc2)nc2c1c(=O)n(Cc1ccccc1)c(=O)n2C	-0.5% (inactive)
O=C(CSc1ncc(-c2ccccc2)nn1)NCc1ccco1	-13.8% (inactive)
Cc1ccc(OCc2nc(-c3ccccn3)no2)c(Br)c1	26.3% (inactive)
CC(C)C(=O)Nc1c2c(nc3ccccc13)N(C)CC2	-4% (inactive)
COc1ccccc1C1C=C(c2ccc(C)cc2)Nc2nnnn21 (centres undefined)	-8.9% (inactive)
OCCN(CCO)c1ncnc2c1sc1nc(N3CCOCC3)c3c(c12)CCCC3	34.4% (inactive)
O=C1CSC(c2ccco2)N1 (centres undefined)	-1.3% (inactive)
CCCNS(=O)(=O)c1ccc(CCC(=O)N2CCOCC2)cc1	3.7% (inactive)
O=C(Nc1cccnc1)c1ccc(COc2ccccc2Br)o1	30.3% (inactive)
N#CC(C(=O)NC1CCCCC1)c1nc2ccccc2nc1N1CCOCC1 (centres undefined)	13.7% (inactive)
COc1ccc(S(=O)(=O)NC2CCCC2)cc1Br	8.9% (inactive)
CCCCN(Cc1ccccc1)c1ncnc2nc[nH]c12	6.8% (inactive)
CCc1nc2ccccc2c(C(=O)OCC(=O)Nc2ccc(S(=O)(=O)N3CCOCC3)cc2)c1C	43.3% (inactive)
Cc1cc(C)c2nc(NC3=NCN(CCN4CCOCC4)CN3)nc(C)c2c1	-2% (inactive)
Cc1ccc2nc(-c3ccc(NC(=O)c4ccco4)cc3)[nH]c2c1	14.5% (inactive)
CN(C)c1ccc(C(=O)Nc2nnc(-c3ccc(Cl)cc3)o2)cc1	17.7% (inactive)
O=C(NC1=NCCS1)c1ccc2c(c1)C(=O)N(Cc1ccco1)C2=O	-7.1% (inactive)
CCOc1ccc(C2CC(=O)c3c([nH]c(C(=O)OC)c3C)C2)cc1OC (centres undefined)	6.3% (inactive)
CNc1cc(C)nc(-n2nc(C)cc2C)n1	-14.9% (inactive)
CC1CC(C)CN(c2nc3c(c(=O)[nH]c(=O)n3C)n2CCSc2nc3ccccc3o2)C1 (centres undefined)	2.4% (inactive)
c1ccc(N2CCN(c3nnc(Cc4cccnc4)c4ccccc34)CC2)nc1	8.4% (inactive)

Compound	cytotoxicity
COC(=O)c1c(C)oc(C)c(C(=O)OC)c1=O	0.6% (inactive)
O=C1N(CN2CCN(c3cccc(Cl)c3)CC2)c2ccccc2C12OCCCO2	0% (inactive)
CCOC(=O)C(C)Oc1cccc2c(=O)n(CC(=O)NCc3ccco3)ccc12 (centres undefined)	61.1% (active)
O=C(OCCN(C1=NS(=O)(=O)c2ccccc21)c1ccc(Cl)cc1)c1ccco1	-16.8% (inactive)
O=C(CSc1nnc(-c2ccc(O)cc2)n1Cc1ccco1)c1cccs1	2.5% (inactive)
Cc1nnc(C)n1/N=C/c1cc(Br)ccc1O	-18.8% (inactive)
COc1cccc(CCC(=O)O)c1OC	-7% (inactive)
CC(=O)NC(c1ccco1)c1ccc2cccnc2c1O (centres undefined)	23.7% (inactive)
CCC(C)(C)NC(=O)C(c1ccccc1F)N(Cc1ccco1)C(=O)Cn1nnc2ccccc21 (centres undefined)	-4.3% (inactive)
N#Cc1cccc2cnccc12	-3.3% (inactive)
COc1ccc(NC(=O)N(CCCN(C)C)Cc2cc3cc(OC)ccc3[nH]c2=O)cc1	-3% (inactive)
COc1ccc(C2CC(C(F)(F)F)n3nc(C(=O)Nc4ccc5c(c4)OCO5)cc3N2)cc1 (centres undefined)	-10.9% (inactive)
CCc1cc(C)cc(OCCNC(=O)c2ncn[nH]2)c1	30% (inactive)
CCCCCC(=O)N1CCN(c2ccc(C(C)=O)cc2F)CC1	0.9% (inactive)
CCn1c(=O)cc(OCC(=O)N2CCN(C(=O)c3ccco3)CC2)c2ccccc21	-0.6% (inactive)
Cn1ccnc1Sc1nnnn1-c1ccccc1	-9.8% (inactive)
CCCOc1ccccc1C1CC(=O)Nc2cc3c(cc21)OCCO3 (centres undefined)	73.4% (active)
Nc1nonc1C(=O)NCCNCc1cc(Br)ccc1OCc1ccc(F)cc1	54% (active)
Cc1ccc2[nH]c3c(N4CCOCC4)ncnc3c2c1	16.2% (inactive)
COc1ccc(C2=NOC(C(=O)NCc3ccc(F)cc3)C2)cc1OC (centres undefined)	58.9% (active)
CC1(C)CC(=O)C2=C(C1)OC(=O)C2(NC(=O)c1cccs1)C(F)(F)F (centres undefined)	-9.1% (inactive)
COc1ccc(CNc2oc(-c3ccccc3)nc2C#N)cc1	3.8% (inactive)
Cc1ccc(-c2cc(C(=O)N3CCOCC3)c3ccccc3n2)cc1	1.8% (inactive)
COc1cc2c(cc1OC)C1Cc3ccc(OC)c(OC)c3CN1CC2 (centres undefined)	-5% (inactive)

Compound	cytotoxicity
CCn1c(SCC(=O)NCCc2ccc(F)cc2)nnc1-c1cccs1	4.9% (inactive)
CC(CN1CCCCC1)OC(=O)c1cc2ccccc2o1 (centres undefined)	-6.7% (inactive)
COc1cccc(C2=CC(c3ccc(N(C)C)cc3)n3ncnc3N2)c1 (centres undefined)	-1.1% (inactive)
COc1cc(C2CC(=O)C=C(O)C2)cc(OC)c1OC (centres undefined)	-10% (inactive)
COc1ccc(OC)c(NC(=O)CN(c2ccc(C)cc2)S(=O)(=O)c2c(C)noc2C)c1	1.7% (inactive)
COc1cccc(C2/C(=C(\O)c3ccc(OC)c(OC)c3)C(=O)C(=O)N2c2cc(C)on2)c1 (centres undefined)	19.3% (inactive)
CCc1cn([C@H]2C[C@H](O)[C@@H](CO)O2)c(=O)[nH]c1=O	-1.3% (inactive)
CCC(=O)NCCC(c1ccco1)c1ccccc1OC (centres undefined)	-5.9% (inactive)
Cc1cccc(-c2c3c(=O)n(C)c(=O)n(C)c3cn2C(C)C)c1	-5.2% (inactive)
CC1Oc2ccccc2N(Cc2ccccc2F)C1=O (centres undefined)	3.3% (inactive)
COc1cc(NS(=O)(=O)c2ccc(OC)c(C)c2C)c(OC)cc1Cl	64.1% (active)
CCCCc1ccc(NC(=O)OC)cc1	-10.3% (inactive)
CCOc1ccc(Cn2c(=O)oc3ccc(C)cc32)cc1OC	-2.4% (inactive)
CCCNC(=O)c1ccccc1NS(=O)(=O)c1ccc2c(c1)OCCO2	28.6% (inactive)
CCOc1ccc2[nH]c3c(N4CCN(c5ccccn5)CC4)ncnc3c2c1	77.1% (active)
CCCS(=O)(=O)N1CCCC(C(=O)NCc2ccc3c(c2)OCO3)C1 (centres undefined)	-6.2% (inactive)
Cc1cccc(N(CC(=O)NC2CCCCC2)C(=O)CCC(=O)Nc2cc(C)ccn2)c1	-11.1% (inactive)
CC1(C)NC(=O)N(CC(O)COc2ccccc2C(=O)N2CCCCC2)C1=O (centres undefined)	-30.9% (inactive)
CCCC(=O)N1CCN(c2ccc(C(=O)c3ccc(OC)c(Br)c3)cc2F)CC1	62.5% (active)
CCn1cc(/C=C(/C#N)S(=O)(=O)c2ccccc2)cn1	2.3% (inactive)
COc1cccc(NC(=O)c2oc3ccccc3c2NC(=O)C(C)(C)C)c1	17.5% (inactive)
CC(C)c1ccc(Nc2nc(NCc3ccco3)nc(N3CCOCC3)n2)cc1	35.8% (inactive)
CCCCC(=O)Nc1ccc2c(c1)nc1n2CCOC1	-4.8% (inactive)
COCCOC(=O)c1[nH]c2c(c1C)C(=O)CC(c1ccco1)C2 (centres undefined)	65.5% (active)

Compound	cytotoxicity
Cc1cc(C)cc(NS(=O)(=O)c2ccc3[nH]cc(C(=O)NCc4ccco4)c(=O)c3c2)c1	42.5% (inactive)
Cc1cc(C)nc(SC(C)C(=O)Nc2ccc(S(N)(=O)=O)cc2)n1 (centres undefined)	-10.7% (inactive)
COC(=O)c1[nH]c2ccc(C)cc2c1NS(=O)(=O)c1ccc(F)c(C)c1	10.9% (inactive)
CCSc1nc2c(c(=O)n(C)c(=O)n2C)n1Cc1ccc(Cl)cc1	1.1% (inactive)
COc1cc2c3c(c1)C1(C(=O)N3C(C)(C)C=C2C)C(C#N)=C(N)Oc2cc(O)ccc21 (centres undefined)	-21.4% (inactive)
Oc1c(CN2CCOCC2)cc(COCc2ccccc2)c2cccnc12	30.7% (inactive)
COc1ccc(OC)c(C2CC(=O)c3c([nH]c(C(=O)OCC4CCCO4)c3C)C2)c1 (centres undefined)	7.8% (inactive)
Cc1ccccc1Nc1cc2ccccc2c(=O)[nH]1	73.3% (active)
CCOc1ccc2[nH]c(=O)c(CN(CCOC)C(=O)N3CCOCC3)cc2c1	5.7% (inactive)
Cc1nc2nc(Cc3ccccc3)nn2c(C)c1Cl	0.4% (inactive)
COc1ccc(-c2cc(C(=O)O)c3ccccc3n2)c(OC)c1	-13.5% (inactive)
CCSC1=C(C#N)C(c2cccs2)C(C(=O)OC)=C(C)N1 (centres undefined)	15.4% (inactive)
COc1ccc(OC)c(S(=O)(=O)n2nc(-c3ccccc3)cc2N)c1	-10.9% (inactive)
CC(C)Cn1c(N)c(C(=O)NCc2cccs2)c2nc3ccccc3nc21	92.2% (active)
O=C(Cc1ccc(-c2ccccc2)cc1)N1CCOCC1	-4.1% (inactive)
CN(Cc1cc2ccccc2[nH]c1=O)S(=O)(=O)c1ccccc1	-6.2% (inactive)
CC(C)(C)C(=O)/C=C(N)/C=C/c1ccccc1	-7% (inactive)
COc1ccc2c(c1OC)C(=O)N1c3ccccc3C(=O)N(c3ccccc3F)C21 (centres undefined)	53.2% (active)
COc1cc(C2C3=C(Nc4ncnn42)c2ccccc2CC3)cc(OC)c1OC (centres undefined)	62.6% (active)
Cc1ccc(S(=O)(=O)NC(C)C(=O)NC2CCCCCC2)cc1 (centres undefined)	1% (inactive)
CCOC(=O)CC1=C(C(=O)OCC)C(c2ccc(OC)c(OC)c2)C(C#N)=C(N)O1 (centres undefined)	5.7% (inactive)
COc1cccc(OC)c1-c1nn2c(-c3ccccc3Cl)nnc2s1	17.5% (inactive)
